Here are results for eleven compounds from ChEMBL document CHEMBL3988442, “University of Dundee, Small-Polar-MMV Screening Library” (2021).

Structures are written as SMILES. For some of these results: Measured potencies and affinities stand elsewhere.

Common to all, as to set-up: scale not given: direction of the effect not stated beside the values
Assay [1] addresses Protein translocase subunit SecA (Escherichia coli (strain K12)) (UniProt P10408). Kind of assay: Assay to Identify E. coli SecA ATPase Inhibitors. Type of assay: functional. The settings on record: 30 µM.
Assay [2] concerns the target T1, Ubiquitin-activating enzyme e1, putative (Leishmania donovani (strain BPK282A1)) (UniProt E9BSI1).
T1 sequence (whole entry): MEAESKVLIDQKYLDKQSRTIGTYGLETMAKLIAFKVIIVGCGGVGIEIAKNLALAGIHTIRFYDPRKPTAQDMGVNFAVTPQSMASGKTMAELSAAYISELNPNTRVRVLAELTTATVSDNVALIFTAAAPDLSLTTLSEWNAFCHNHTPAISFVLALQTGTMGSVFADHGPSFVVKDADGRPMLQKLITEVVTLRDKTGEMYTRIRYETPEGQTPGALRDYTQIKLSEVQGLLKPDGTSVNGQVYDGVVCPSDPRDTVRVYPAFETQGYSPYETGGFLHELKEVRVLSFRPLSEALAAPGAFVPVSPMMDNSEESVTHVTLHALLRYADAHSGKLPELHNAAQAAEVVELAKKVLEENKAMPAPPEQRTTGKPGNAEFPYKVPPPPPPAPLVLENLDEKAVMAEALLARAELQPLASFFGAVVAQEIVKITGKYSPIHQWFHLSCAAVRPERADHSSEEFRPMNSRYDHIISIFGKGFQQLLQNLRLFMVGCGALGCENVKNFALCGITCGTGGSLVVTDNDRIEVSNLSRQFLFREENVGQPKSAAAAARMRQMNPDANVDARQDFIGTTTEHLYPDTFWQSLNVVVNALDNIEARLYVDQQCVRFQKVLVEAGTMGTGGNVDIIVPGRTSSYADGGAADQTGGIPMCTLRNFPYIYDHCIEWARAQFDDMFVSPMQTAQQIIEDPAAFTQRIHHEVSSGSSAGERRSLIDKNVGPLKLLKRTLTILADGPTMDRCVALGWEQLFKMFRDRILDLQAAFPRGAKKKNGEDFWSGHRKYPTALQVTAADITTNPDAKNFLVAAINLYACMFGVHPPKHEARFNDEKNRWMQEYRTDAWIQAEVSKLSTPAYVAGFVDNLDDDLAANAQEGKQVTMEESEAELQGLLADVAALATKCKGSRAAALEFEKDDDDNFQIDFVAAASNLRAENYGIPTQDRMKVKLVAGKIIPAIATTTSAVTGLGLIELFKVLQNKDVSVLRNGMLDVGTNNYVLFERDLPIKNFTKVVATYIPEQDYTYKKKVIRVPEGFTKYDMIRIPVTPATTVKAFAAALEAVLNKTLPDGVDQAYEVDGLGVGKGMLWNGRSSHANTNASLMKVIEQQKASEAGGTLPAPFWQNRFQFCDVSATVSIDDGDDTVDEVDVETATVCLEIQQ
Kind of assay: Leishmania donovani Ubiquitin Activating Enzyme (LdE1). Type of assay: functional. The conditions noted are these: 30 µM.

Assay [3] deals with AMP-activated protein kinase, AMPK (Homo sapiens) (UniProt P54646+O43741+P54619+Q9UGJ0+Q9Y478+Q13131+Q9UGI9). Kind of assay: AMP-dependent Kinase enzyme assay. An in vitro enzyme assay that detects ADP turnover that is directly proportional to AMPK activity. This uses naive AMPK that is activated during the assay with MK-8722. The assay is classed as functional. The settings on record: 30 µM.

In assay [4] the target is Sialic acid-binding Ig-like lectin 9 (Homo sapiens) (UniProt Q9Y336). Kind of assay: Hs-Siglec9 ALPHAscreen SOP 20170721. The conditions noted are these: 10 µM.
Sequence of Sialic acid-binding Ig-like lectin 9 (Homo sapiens) (Q9Y336 whole entry): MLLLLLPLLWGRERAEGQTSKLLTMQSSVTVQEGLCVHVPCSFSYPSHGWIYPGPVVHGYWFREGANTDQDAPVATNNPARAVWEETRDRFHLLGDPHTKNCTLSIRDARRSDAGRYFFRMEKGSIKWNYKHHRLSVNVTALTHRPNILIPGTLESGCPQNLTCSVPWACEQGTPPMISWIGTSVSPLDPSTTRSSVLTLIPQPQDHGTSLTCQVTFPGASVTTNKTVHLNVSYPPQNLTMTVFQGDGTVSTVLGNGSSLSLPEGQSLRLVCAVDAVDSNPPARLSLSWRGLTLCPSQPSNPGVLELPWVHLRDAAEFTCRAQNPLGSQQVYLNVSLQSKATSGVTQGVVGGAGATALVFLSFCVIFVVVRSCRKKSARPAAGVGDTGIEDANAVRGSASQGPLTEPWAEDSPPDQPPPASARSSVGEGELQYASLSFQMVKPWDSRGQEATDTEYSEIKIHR
The subject of the next assay is Trypanosoma cruzi. Kind of assay: Trypanosoma cruzi phosphomannomutase and mannose-1-phosphate guanylyltransferase assay. The assay is classed as functional. The settings on record: 10 µM.
Assay [5] concerns the target T2, Arginase-2, mitochondrial (Homo sapiens) (UniProt P78540).
T2 sequence (whole entry): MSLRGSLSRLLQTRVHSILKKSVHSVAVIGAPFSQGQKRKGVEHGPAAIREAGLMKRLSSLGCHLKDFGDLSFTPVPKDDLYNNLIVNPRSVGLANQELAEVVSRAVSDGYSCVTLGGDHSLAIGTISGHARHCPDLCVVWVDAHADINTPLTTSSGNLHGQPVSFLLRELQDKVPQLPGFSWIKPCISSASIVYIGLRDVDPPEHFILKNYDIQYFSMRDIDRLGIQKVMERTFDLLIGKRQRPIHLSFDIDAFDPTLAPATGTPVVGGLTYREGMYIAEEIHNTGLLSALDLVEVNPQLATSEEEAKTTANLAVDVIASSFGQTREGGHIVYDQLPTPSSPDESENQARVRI
Kind of assay: in vitro enzyme assay to detect the production of urea directly proportional to the activity of Arginase II. Further: in the data most compounds retested in dose-response had high values. The assay is classed as functional. The conditions noted are these: 33.3 µM.

Assay [6] deals with T3, Proteasome subunit beta (Trypanosoma cruzi) (UniProt O96673).
T3 sequence (whole entry): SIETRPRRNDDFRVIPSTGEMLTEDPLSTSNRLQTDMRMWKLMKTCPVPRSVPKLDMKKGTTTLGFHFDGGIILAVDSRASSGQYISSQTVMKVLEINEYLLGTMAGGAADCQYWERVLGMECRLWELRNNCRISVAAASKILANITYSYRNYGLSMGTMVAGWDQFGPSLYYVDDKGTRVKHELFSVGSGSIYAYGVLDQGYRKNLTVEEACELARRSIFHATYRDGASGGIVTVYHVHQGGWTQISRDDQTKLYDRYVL
Kind of assay: Trypanosoma cruzi proteasome chymotrypsin-like activity (TcProtChymo) assay. Further: in the data most compounds retested in dose-response had high values. Type of assay: functional. The settings on record: 9.37 µM.

The species named for the next assay is Homo sapiens. Kind of assay: To identify inhibition of the IFN signalling (Jak-Stat) pathway via expression of an eGFP reporter gene under the control of an IFN-stimulated response element (ISRE) containing MxA promoter. Type of assay: functional. The conditions noted are these: 30 µM.
Assay [7] has as its target T4, Tyrosyl-tRNA synthetase, putative (Trypanosoma cruzi (strain CL Brener)) (UniProt Q4DSP6).
T4 sequence (whole entry): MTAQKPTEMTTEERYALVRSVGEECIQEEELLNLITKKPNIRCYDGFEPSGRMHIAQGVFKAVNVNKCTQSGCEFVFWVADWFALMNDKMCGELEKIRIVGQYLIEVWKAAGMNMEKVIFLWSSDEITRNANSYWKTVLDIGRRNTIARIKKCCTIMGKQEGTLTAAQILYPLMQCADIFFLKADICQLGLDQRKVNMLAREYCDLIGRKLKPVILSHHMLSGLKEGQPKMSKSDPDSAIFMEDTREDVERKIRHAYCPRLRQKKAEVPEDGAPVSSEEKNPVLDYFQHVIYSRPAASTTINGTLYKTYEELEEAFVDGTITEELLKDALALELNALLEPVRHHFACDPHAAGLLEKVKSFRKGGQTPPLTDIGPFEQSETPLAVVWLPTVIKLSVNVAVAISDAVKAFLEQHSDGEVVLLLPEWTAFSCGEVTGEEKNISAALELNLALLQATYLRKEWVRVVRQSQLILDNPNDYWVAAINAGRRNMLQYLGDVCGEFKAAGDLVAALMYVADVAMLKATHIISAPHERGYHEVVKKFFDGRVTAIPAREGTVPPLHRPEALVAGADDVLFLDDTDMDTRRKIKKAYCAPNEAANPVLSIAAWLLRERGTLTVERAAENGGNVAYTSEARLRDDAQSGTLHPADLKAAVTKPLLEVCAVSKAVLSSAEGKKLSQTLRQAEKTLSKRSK
Kind of assay: Trypanosoma cruzi tyrosyl tRNA synthetase (TcYRS) _High Tyrosine SOP. Further: in the data most compounds retested in dose-response had high values. The assay is classed as functional. The settings on record: 30 µM.

The target of assay [8] is T4, Tyrosyl-tRNA synthetase, putative (Trypanosoma cruzi (strain CL Brener)). Kind of assay: Trypanosoma cruzi tyrosyl tRNA synthetase (TcYRS) SOP. The conditions noted are these: 30 µM. The assay is classed as functional.
The target in assay [9] is Chromo domain-containing protein 1 (Saccharomyces cerevisiae (strain ATCC 204508 / S288c) (Baker's yeast)) (UniProt P32657). Kind of assay: ScCHD-1 Enzyme Inhibition Assay. Further: in the data most compounds retested in dose-response had high values. The assay is classed as functional. The conditions noted are these: 30 µM.
Sequence of Chromo domain-containing protein 1 (Saccharomyces cerevisiae (strain ATCC 204508 / S288c) (Baker's yeast)) (P32657 whole entry, the tested form may be a part): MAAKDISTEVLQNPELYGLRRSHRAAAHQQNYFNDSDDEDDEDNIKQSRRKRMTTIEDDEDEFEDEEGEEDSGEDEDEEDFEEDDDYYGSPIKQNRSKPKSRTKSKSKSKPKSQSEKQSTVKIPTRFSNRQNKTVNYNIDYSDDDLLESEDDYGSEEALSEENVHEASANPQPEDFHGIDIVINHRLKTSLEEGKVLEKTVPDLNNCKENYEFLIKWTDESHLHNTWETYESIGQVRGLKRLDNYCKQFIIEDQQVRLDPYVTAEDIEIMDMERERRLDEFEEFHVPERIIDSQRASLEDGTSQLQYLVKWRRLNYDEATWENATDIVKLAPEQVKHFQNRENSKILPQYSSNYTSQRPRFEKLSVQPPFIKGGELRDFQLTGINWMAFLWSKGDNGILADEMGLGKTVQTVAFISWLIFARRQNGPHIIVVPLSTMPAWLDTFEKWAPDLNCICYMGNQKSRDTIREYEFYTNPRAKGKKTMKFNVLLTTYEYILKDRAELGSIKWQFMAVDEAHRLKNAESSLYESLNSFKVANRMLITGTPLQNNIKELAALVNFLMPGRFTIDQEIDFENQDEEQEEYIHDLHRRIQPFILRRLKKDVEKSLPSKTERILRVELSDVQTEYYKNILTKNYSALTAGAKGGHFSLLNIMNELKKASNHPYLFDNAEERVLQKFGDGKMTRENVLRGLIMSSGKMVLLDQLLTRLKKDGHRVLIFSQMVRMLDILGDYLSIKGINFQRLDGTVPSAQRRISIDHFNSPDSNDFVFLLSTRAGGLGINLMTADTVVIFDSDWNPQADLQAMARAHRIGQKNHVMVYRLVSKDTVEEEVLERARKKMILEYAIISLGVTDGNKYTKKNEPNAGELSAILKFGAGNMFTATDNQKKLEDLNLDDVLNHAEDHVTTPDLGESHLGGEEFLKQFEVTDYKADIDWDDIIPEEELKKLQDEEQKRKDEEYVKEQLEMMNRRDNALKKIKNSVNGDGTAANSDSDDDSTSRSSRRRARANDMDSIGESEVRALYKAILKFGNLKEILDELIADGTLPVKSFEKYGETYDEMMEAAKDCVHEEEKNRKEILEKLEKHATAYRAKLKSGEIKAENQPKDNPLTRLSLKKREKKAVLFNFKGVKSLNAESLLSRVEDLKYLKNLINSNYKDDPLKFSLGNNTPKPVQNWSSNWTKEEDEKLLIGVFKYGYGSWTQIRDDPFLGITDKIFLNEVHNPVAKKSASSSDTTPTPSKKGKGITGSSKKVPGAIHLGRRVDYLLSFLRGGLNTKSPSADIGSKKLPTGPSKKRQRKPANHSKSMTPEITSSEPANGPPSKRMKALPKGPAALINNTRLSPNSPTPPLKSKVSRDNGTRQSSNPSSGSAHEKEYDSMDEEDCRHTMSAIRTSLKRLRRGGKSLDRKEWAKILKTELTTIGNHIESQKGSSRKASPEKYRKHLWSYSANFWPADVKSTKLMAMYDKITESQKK

Sequence of Protein translocase subunit SecA (Escherichia coli (strain K12)) (P10408 whole entry): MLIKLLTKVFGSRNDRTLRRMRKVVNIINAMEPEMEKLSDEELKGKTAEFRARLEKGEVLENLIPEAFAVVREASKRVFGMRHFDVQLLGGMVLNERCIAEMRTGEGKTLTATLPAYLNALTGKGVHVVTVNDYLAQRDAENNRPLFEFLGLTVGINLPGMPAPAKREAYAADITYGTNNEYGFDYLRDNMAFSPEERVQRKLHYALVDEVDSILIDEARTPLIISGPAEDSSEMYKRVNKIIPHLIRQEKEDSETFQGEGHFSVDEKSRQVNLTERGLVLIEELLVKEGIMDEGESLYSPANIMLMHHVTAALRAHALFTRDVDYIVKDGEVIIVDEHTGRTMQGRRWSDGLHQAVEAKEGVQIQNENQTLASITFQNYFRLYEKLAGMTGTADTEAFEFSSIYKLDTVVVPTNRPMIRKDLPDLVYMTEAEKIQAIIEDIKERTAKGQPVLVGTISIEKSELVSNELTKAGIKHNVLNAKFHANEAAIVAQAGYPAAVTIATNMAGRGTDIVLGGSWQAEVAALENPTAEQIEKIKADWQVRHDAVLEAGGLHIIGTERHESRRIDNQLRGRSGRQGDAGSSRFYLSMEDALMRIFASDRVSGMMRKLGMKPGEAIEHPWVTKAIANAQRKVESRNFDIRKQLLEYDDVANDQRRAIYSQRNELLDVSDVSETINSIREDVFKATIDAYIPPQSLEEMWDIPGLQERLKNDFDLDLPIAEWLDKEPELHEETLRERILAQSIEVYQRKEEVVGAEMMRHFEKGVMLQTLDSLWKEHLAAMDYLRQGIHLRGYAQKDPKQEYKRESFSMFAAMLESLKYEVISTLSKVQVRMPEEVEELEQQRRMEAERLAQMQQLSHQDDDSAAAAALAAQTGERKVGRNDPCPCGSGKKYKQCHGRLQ

Regarding `COC(=O)CCNC(=O)c1ccoc1CN1c2ccccc2CC1C` (stereo unspecified), the Percent Effect in [1] is -4.57%; in assay [2], 0%; in [3], 6.85%; in assay [4] it was 8.39%; in the assay with Trypanosoma cruzi, 1.98%; in assay [5], -18.4%. Moreover, the Percent Effect was 19.9% in assay [6]; 9.3% in the assay filed under Homo sapiens; 6.25% in assay [7]; 3.7% in assay [8]; -2.6% in assay [9].

As for `Cc1cc(C)n(CC2CN(CC(=O)Nc3c(C)n[nH]c3C)CCO2)n1` (stereo unspecified), the Percent Effect was -3.28% in [1]; 15.6% in [2]; 2.77% in [3]; 0.0825% in assay [4]; -8.61% in the assay with Trypanosoma cruzi; 0% in assay [5]. Moreover, the Percent Effect in [6] was 10.5%; in the assay filed under Homo sapiens, 24.1%; in assay [7], 6.8%; in [8] it was 12.2%; in assay [9] it was -3.32%.

Take `CS(=O)(=O)c1ccccc1C(=O)NCC1Cc2ccccc2O1` (stereo unspecified): the Percent Effect was -1.96% in assay [1]; 11% in assay [2]; -2.95% in [3]; 0.634% in [4]; -4.31% in the assay on Trypanosoma cruzi; 0.455% in assay [5]. Besides, the Percent Effect in assay [6] is 19%; in the assay filed under Homo sapiens it was 20.8%; in assay [7], 4.3%; in assay [8], 7.5%; in assay [9] it was -5.76%.

In the case of `OCC1CCCN1c1cc(N2CCC(OC3CCCC3)CC2)ncn1` (stereo unspecified), the Percent Effect is -0.479% in assay [1]; 23.4% in assay [2]; -10.1% in [3]; -5.43% in assay [4]; 3.04% in the assay with Trypanosoma cruzi; 2.32% in assay [5]. Further, the Percent Effect in assay [6] was 15.8%; in the assay filed under Homo sapiens, -7.13%; in assay [7], 7.62%; in assay [8] it was 23.5%; in [9], -22.6%.

With `CC(NC(=O)NCCn1ccnc1)c1ccc2c(c1)NC(=O)CO2` (stereo unspecified), the Percent Effect in [1] is -4.14%; in assay [2], 10.1%; in assay [3], 1.48%; in assay [4], 0.18%; with Trypanosoma cruzi, -7.65%; in assay [5] it was -1.52%. The Percent Effect was -0.409% in assay [6]; 17.8% in the assay filed under Homo sapiens; 0.493% in [7]; 13.9% in assay [8]; -1.54% in assay [9].

Consider `CN(C)C(C)(C)CNC(=O)C(C)(C)c1ccccc1F`, for which the Percent Effect in assay [1] is -0.22%; in assay [2] it was 9.72%; in assay [3], -4.87%; in [4] it was 4.5%; with Trypanosoma cruzi it was -4.18%; in assay [5], -0.442%. The Percent Effect in assay [6] is 13.2%; in the assay filed under Homo sapiens it was 17.2%; in assay [7], 4.21%; in assay [8] it was -2.56%; in assay [9], 105%.

On to `Cc1ccc(-c2nc(CN3CCc4nn(C)c(=O)cc4C3)co2)cc1`, for which the Percent Effect was -3.32% in assay [1]; 35.1% in assay [2]; -173% in assay [3]; 1.71% in assay [4]; -2.74% with Trypanosoma cruzi; 1.2% in [5]. Further, the Percent Effect in assay [6] is 17.1%; in the assay listed under Homo sapiens it was 11.3%; in assay [7] it was 3.45%; in assay [8], 13.6%; in assay [9], -6.66%.

As to `COc1ccccc1N1CCC(CNCc2cccc(OC)c2OC)C1` (stereo unspecified), the Percent Effect in assay [1] is -3.66%; in [2], 10.8%; in assay [3], -14.2%; in [4] it was 3.03%; in the assay on Trypanosoma cruzi it was 6.51%; in assay [5], -13.6%. Further, the Percent Effect in assay [6] was 7.75%; in the assay listed under Homo sapiens, 18.9%; in assay [7] it was 13.3%; in assay [8], 23.5%; in assay [9], -8.44%.

On to `c1cnnc(NCC2CN(CCN3CCCCC3)CCO2)c1` (stereo unspecified), for which the Percent Effect was -2.02% in [1]; -7.79% in assay [2]; 5.05% in [3]; 6.18% in assay [4]; 9.74% in the assay with Trypanosoma cruzi; -3.56% in assay [5]. In addition, the Percent Effect in assay [6] is 1.01%; in the assay listed under Homo sapiens, -18.9%; in assay [7] it was 0.971%; in [8], 7.32%; in [9] it was -2.7%.

For the compound `CCc1cnc(C)nc1NCCN1CCCCCC1`, the Percent Effect in assay [1] was -0.998%; in assay [2], 5.2%; in assay [3], -1.3%; in assay [4] it was 10.8%; in the assay on Trypanosoma cruzi, -0.295%; in assay [5] it was 0%. The Percent Effect is 14.3% in [6]; 0.592% in the assay filed under Homo sapiens; 14% in [7]; 16.1% in assay [8]; -4.71% in assay [9].

Take `O=C1COC2(CCN(Cc3ccc(F)cc3)CC2)CN1`: the Percent Effect was -4.15% in assay [1]; 2.7% in assay [2]; 2.05% in [3]; -2.96% in assay [4]; 6.25% in the assay with Trypanosoma cruzi; -0.417% in [5]. Also, the Percent Effect in assay [6] is 10.2%; in the assay filed under Homo sapiens it was -6.9%; in [7], 5.94%; in assay [8] it was 15.8%; in assay [9], -6.08%.
